Here are results for 27 compounds from PubChem BioAssay (NCATS).

Inconclusive results are not listed. Calls of active or inactive are those of the source. The call rests on the fitted dose curve; in most records, active means well fitted cell-killing curve with a large enough effect; inconclusive means small, poorly fitted or top-dose-only effect; inactive means flat fitted curve, though single readings scatter. Peptide text beside a SMILES is read from it. * marks the point of attachment. Cbz = O=C(OCc1ccccc1)*

In general, viability refers to a read-out of living cells in per cent, often relative to untreated cells.
Further: nearly all actives have a fitted effect of over 35% in size.
Potency means the concentration at half of the fitted maximal effect.

The nature of the first test: Quantitative highthroughput screen to assess conditional lethalithy of P12 Ichikawa cells grown in RPMI1640 with dialyzed fetal bovine serum (RPMI+ds) (AID 1963880).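 On viability: 100% = DMSO wells and 0% = empty wells on each plate.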 The conditions noted are these: ATP luminescence, 48 h; Potency: P12-Ichikawa viability; series mostly up to 45.8 µM; viability: at the top concentration. Summed up:
(§1)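 Each medium arm—HPLM with 10% dialyzed FBS, or RPMI1640 with 5 mM glucose and 10% untreated or dialyzed FBS—was screened against an 11-point, 3-fold compound titration for 48 h at 37 °C, with CellTiter-Glo luminescence as endpoint.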
For `OC(Cn1cncn1)(Cn1cncn1)c1ccc(F)cc1F`, the “viability” value is 99.4% (inactive). On to `Cc1nc(N)ncc1-c1nc(N2CCOCC2)c2sc(C(C)(C)O)cc2n1`, for which the Potency was 372 nM (active). Take `O=C(O)Cc1cccc(OCCCN(Cc2cccc(C(F)(F)F)c2Cl)CC(c2ccccc2)c2ccccc2)c1`: the “viability” value was 97.9% (inactive). With `COc1ccc(C2CNC(=O)C2)cc1OC1CCCC1` (centres undefined), the “viability” value is 99.1% (inactive). With `Cc1cc(Nc2ncc(Cl)c(Nc3ccccc3S(=O)(=O)C(C)C)n2)c(OC(C)C)cc1C1CCNCC1`, the Potency was 23400 nM (active). As for `N[C@@H](Cc1cc(I)c(Oc2cc(I)c(O)c(I)c2)c(I)c1)C(=O)O`, the “viability” value is 101% (inactive). The same measure, in the same setting: to `Cc1nc(-c2ccc(OCC(C)C)c(C#N)c2)sc1C(=O)O` belongs 92% (inactive). With `C=CC(=O)N1CCc2ccc(-n3c(=O)ccc4cnc5ccc(-c6cnn(C)c6)cc5c43)cc21`, the Potency is 7430 nM (active). `Cc1onc(-c2ccccc2Cl)c1C(=O)N[C@@H]1C(=O)N2[C@@H]1SC(C)(C)[C@@H]2C(=O)O`: the “viability” value was 96.5% (inactive). Turning to `Cc1cnc(Nc2ccc(OCCN3CCCC3)cc2)nc1Nc1cccc(S(=O)(=O)NC(C)(C)C)c1`, the “viability” value is 95.2% (inactive). Take `O=C(O)c1cc(=O)c2c(OCC(O)COc3cccc4oc(C(=O)O)cc(=O)c34)cccc2o1`: the “viability” value was 97.8% (inactive). For the compound `Cc1cnc(Nc2ccc(CN3CCOCC3)cc2)nc1Nc1cccc(S(=O)(=O)NC(C)(C)C)c1`, the Potency is 4180 nM (active). For `Cc1cnc(C(=O)O)c[n+]1[O-]`, the “viability” value is 95.5% (inactive). Regarding `N=c1ccn2c(n1)O[C@H]1[C@@H](O)[C@@H](CO)O[C@H]12`, the Potency is 132 nM (active). With `C#Cc1cccc(Nc2ncnc3cc(OC)c(OCCCCCCC(=O)NO)cc23)c1`, the Potency was 166 nM (active). `Cc1noc(NS(=O)(=O)c2ccc(N)cc2)c1C`: the “viability” value was 103% (inactive). As to `CCOC(=O)c1ccc(C#Cc2ccc3c(c2)C(C)(C)CCS3)nc1`, the “viability” value is 97.1% (inactive).

A further test in a line: Quantitative highthroughput screen to assess conditional lethalithy of P12 Ichikawa cells grown in RPMI1640 with untreated serum (RPMI+s) (AID 1963881).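 On viability: 100% = DMSO wells and 0% = empty wells without cells.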 The conditions noted are these: ATP luminescence, 48 h; Potency: viability; series mostly up to 45.8 µM; viability: at the top concentration. In short, it runs like this: as §1
As to `CNC1CCC(N(Cc2cccc(-c3ccncc3)c2)C(=O)c2sc3ccccc3c2Cl)CC1` (centres undefined), the Potency was 2090 nM (active). For the compound `CN(C)S(=O)(=O)c1ccc2c(c1)C(=Cc1cc3c([nH]1)CCCC3)C(=O)N2`, the “viability” value is 104% (inactive).

Turning to `OC(Cn1cncn1)(Cn1cncn1)c1ccc(F)cc1F`, the “viability” value was 101% (inactive). As for `Cc1nc(N)ncc1-c1nc(N2CCOCC2)c2sc(C(C)(C)O)cc2n1`, the Potency is 372 nM (active).

In the case of `CCCCCCCCCCCCCC(=O)N[C@H](CO)[C@H](O)c1ccc([N+](=O)[O-])cc1`, the Potency is 2350 nM (active).

For the compound `CN1CCN(CCCN2c3ccccc3Sc3ccc(C(F)(F)F)cc32)CC1`, the Potency is 11800 nM (active).

For the compound `O=C(O)Cc1cccc(OCCCN(Cc2cccc(C(F)(F)F)c2Cl)CC(c2ccccc2)c2ccccc2)c1`, the “viability” value is 105% (inactive).

For `COc1ccc(C2CNC(=O)C2)cc1OC1CCCC1` (centres undefined), the “viability” value was 92.6% (inactive). In the case of `CC(C)c1cnn2c(NCc3ccccc3)cc(N[C@@H](CO)[C@H](O)CO)nc12`, the Potency was 1050 nM (active). Same read-out and setting: in the case of `CC(C)C[C@@H](C=O)NC(=O)[C@H](CC(C)C)NC(=O)[C@H](CC(C)C)NC(=O)OCc1ccccc1` (Cbz-Leu-Leu-Leu-aldehyde) it was 1180 nM (active). Turning to `CCS(=O)(=O)c1cccc(-c2cc(C(=O)NC3CCN(C)CC3)c(C)c3[nH]c4ncc(C)cc4c23)c1`, the Potency was 235 nM (active). In the case of `CN1CCN(Cc2ccc(NC(=O)Nc3ccc(Oc4cc(NC(=O)C5CC5)ncn4)cc3)cc2C(F)(F)F)CC1`, the Potency is 469 nM (active). `Cc1cc(Nc2ncc(Cl)c(Nc3ccccc3S(=O)(=O)C(C)C)n2)c(OC(C)C)cc1C1CCNCC1`: the Potency is 26300 nM (active). For `N[C@@H](Cc1cc(I)c(Oc2cc(I)c(O)c(I)c2)c(I)c1)C(=O)O`, the “viability” value is 99.6% (inactive). Consider `Cc1nc(-c2ccc(OCC(C)C)c(C#N)c2)sc1C(=O)O`, for which the “viability” value was 83% (inactive). `C=CC(=O)N1CCc2ccc(-n3c(=O)ccc4cnc5ccc(-c6cnn(C)c6)cc5c43)cc21`: the Potency was 7430 nM (active). In the case of `Cc1onc(-c2ccccc2Cl)c1C(=O)N[C@@H]1C(=O)N2[C@@H]1SC(C)(C)[C@@H]2C(=O)O`, the “viability” value is 103% (inactive). Same read-out and setting: to `Cc1cnc(Nc2ccc(OCCN3CCCC3)cc2)nc1Nc1cccc(S(=O)(=O)NC(C)(C)C)c1` belongs 102% (inactive); to `O=C(O)c1cc(=O)c2c(OCC(O)COc3cccc4oc(C(=O)O)cc(=O)c34)cccc2o1`, 100% (inactive). Take `Nc1ccccc1NC(=O)c1ccc(CNC(=O)OCc2cccnc2)cc1`: the Potency is 2640 nM (active). For the compound `c1ccc2c(Oc3nc(Nc4ccc(N5CCOCC5)cc4)c4ncn(C5CCCCC5)c4n3)cccc2c1`, the “viability” value was 98.2% (inactive).

Turning to `Cc1cnc(Nc2ccc(CN3CCOCC3)cc2)nc1Nc1cccc(S(=O)(=O)NC(C)(C)C)c1`, the Potency was 4180 nM (active).
